# PubChem BioAssay AID1851 (National Center for Advancing Translational Sciences (NCATS), 2009)
# Screen size: about 16,000 compounds; about 5,700 (36%) were called active. Not shown: some 24% with an inconclusive outcome. This is one part of the list. Values without a mark were called inactive. Calls follow the shape of the dose curve; as a rule, active = well fitted curve in the direction sought with a large enough effect; inconclusive = small, poorly fitted or top-dose-only effect, or effect the other way; inactive = no such curve, though single readings can be large or run the other way.
# Target: Cytochrome P450 1A2 (Homo sapiens) (UniProt P05177)
# Experiment: Cytochrome panel assay with activity outcomes
# Conditions: recombinant CYP, pro-luciferin dealkylation, luminescence, p450-cyp1a2; series mostly up to 57.1 µM
# % is scaled to controls: 0 for no effect and ±100 for the full control effect.
# Cytochrome P450 1A2 (Homo sapiens), sequence (P05177 whole entry, looked up): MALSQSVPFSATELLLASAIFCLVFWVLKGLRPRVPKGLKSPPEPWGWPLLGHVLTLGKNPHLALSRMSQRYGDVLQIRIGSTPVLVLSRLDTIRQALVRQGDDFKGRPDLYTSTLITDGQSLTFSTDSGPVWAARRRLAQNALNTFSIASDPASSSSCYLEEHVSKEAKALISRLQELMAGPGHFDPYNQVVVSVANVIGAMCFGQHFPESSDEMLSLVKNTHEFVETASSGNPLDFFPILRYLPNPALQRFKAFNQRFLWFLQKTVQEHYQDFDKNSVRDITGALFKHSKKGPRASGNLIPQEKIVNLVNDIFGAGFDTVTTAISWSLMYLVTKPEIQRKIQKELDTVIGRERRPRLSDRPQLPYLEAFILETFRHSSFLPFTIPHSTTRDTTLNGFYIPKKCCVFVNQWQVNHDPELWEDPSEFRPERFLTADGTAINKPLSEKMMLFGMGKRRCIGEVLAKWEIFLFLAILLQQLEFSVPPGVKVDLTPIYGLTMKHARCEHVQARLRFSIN
Compound,AC50,"activity, negative = inhibition"
O=C(O)c1ccc(C(=O)O)c(C(=O)O)c1.[NH-][C@@H]1CCCC[C@@H]1[NH-].[Pt],–,-19% [at 11.4 µM]
c1ccc2c(CC3=NCCN3)cccc2c1,inactive,–
CCc1ccccc1NC(=S)NCc1ccc2c(c1)OCO2,5.62 µM (active),–
CCOC(=O)COc1c(OC)cc(Cl)cc1C1Nc2ccccc2C(=O)N1c1cccc(C)c1 (configuration not stated),inactive,–
Cc1ccc(C(=O)NCCNC(=O)CN2CCOCC2)cc1,inactive,–
CC(C)OC(=O)CC12CN(C)CC(CC(=O)OC(C)C)(CN(C)C1)C2=O,inactive,–
Cc1ccsc1/C=N/Nc1nc(Cl)c(Cl)cc1Cl,2 µM (active),–
O=C(c1cccc(F)c1)N1CCC2(CC1)CN(c1ccc(-c3ccccc3)cc1)C2,inactive,–
O=C(NCc1cn(-c2ccccc2)nc1-c1ccccc1)c1cc([N+](=O)[O-])cc([N+](=O)[O-])c1,inactive,–
COc1ccc(C(C(=O)NC2CCCCC2)N(C(=O)CCCC(=O)Nc2ccccn2)c2ccc3c(c2)OCCO3)cc1 (configuration not stated),inactive,–
CN(C)c1ccc(-c2cncnc2NCCN2CCOCC2)cc1,15.8 µM (active),–
O=C(O)C1CCCCC1C(=O)Nc1cc(Cl)ccc1Cl (configuration not stated),inactive,–
CCN(CC)CC[n+]1ccc2c(C)c3[nH]c4ccccc4c3c(C)c2c1,2.51 µM (active),–
COc1cccc(-c2cncnc2NCCc2cnc[nH]2)c1,0.398 µM (active),–
Nc1ncnc2c1ncn2C[C@@H](O)C(=O)O,–,-12.5% [at 11.4 µM]
C[C@@H](c1ccccc1)N1C(=O)[C@H]2[C@H]3[C@H](O)[C@H](O)C/C(=N/OC[C@@H](O)COCc4ccco4)[C@H]3CC[C@@H]2C1=O,–,-3.98% [at 11.4 µM]
COc1c2occc2c(OC)c2c(=O)cc(C)oc12,0.02 µM (active),–
CC1(C)N=C(N)N=C(N)N1CCCCc1ccccc1,–,-4.32% [at 2.29 µM]
O=c1c2ccc(Cl)cc2nc(-c2cccc(C(F)(F)F)c2)n1O,1.26 µM (active),–
C(=N/Nc1nnc2c(n1)[nH]c1ccccc12)/c1cccnc1,0.631 µM (active),–
CN(C)C(=O)c1ccc(-c2nccc(NCc3cccnc3)n2)cc1,15.8 µM (active),–
O=C(O)c1cccc2cccc(-c3cccc4cccc(C(=O)O)c34)c12,–,-12.3% [at 2.29 µM]
Cn1c(CN2CCCCC2)nc2cc(NC(=O)c3ccc(Cl)cc3)ccc21,inactive,–
Cc1cccc(CNc2cc(-c3cccc(NS(C)(=O)=O)c3)ncn2)c1,10 µM (active),–

Compound,AC50,"activity, negative = inhibition"
O=C(Nn1cnc2ccccc2c1=O)c1ccc(F)cc1Cl,inactive,–
NCCCCC(=O)O,inactive,–
N#Cc1cccc(-c2ccc3ncnc(NCc4cccs4)c3c2)c1,0.1 µM (active),–
CN(C)c1ncc2nc(-c3cc(F)cc(F)c3)c(=O)n(Cc3ccc(F)cc3)c2n1,inactive,–
Cc1noc(C)c1-c1cc(N(C)Cc2ccco2)ncn1,3.16 µM (active),–
Nc1cc(Cl)ccc1Oc1ccc(Cl)cc1,0.398 µM (active),–
CC(=O)N(/N=C/c1cccc(C)c1)c1nc(-c2ccc(Br)cc2)cs1,1.41 µM (active),–
O=S(=O)(O)[C@@H](CO)c1ccccc1 (tested in a mixture with another compound),–,-1.9% [at 2.29 µM]
O=C(NN1C(=O)c2ccccc2C1=O)C1CCCCC1,inactive,–
CN(C)CCCN1c2ccccc2Sc2ccc3ccccc3c21,–,-2.18% [at 2.29 µM]
Cc1ccc2cc(C(=O)O)c(C)nc2c1,inactive,–
COc1ccc(-c2coc3cc4oc(=O)cc(C)c4cc23)cc1F,2 µM (active),–
O=c1cc(CO)oc(CN2CCCC2)c1O,inactive,–
Cc1ccc(NC(=S)Nc2ccc(Br)cc2)cc1,3.55 µM (active),–
Cc1ccc(NC(=S)NC2CCCC2)cc1,15.8 µM (active),–
Cc1ccc(CNC(=O)CCc2c(C)nc3ncnn3c2C)cc1,inactive,–
O=c1c(-c2cccs2)nc2cnc(N3CCOCC3)nc2n1-c1ccccc1,5.01 µM (active),–
CCCCNC(=O)CCn1c(=S)[nH]c2cc3c(cc2c1=O)OCO3,2.51 µM (active),–
O=C(N/C(=C\c1cccnc1)C(=O)N1CCOCC1)c1cccc(Br)c1,inactive,–
C[C@@](N)(C(=O)O)c1ccc(C(=O)O)cc1,inactive,–
CCC(C)NS(=O)(=O)c1ccc(NC(=O)CCC2CCCCC2)cc1 (configuration not stated),inactive,–
CN(C)c1ccc(-c2nccc(NCCN3CCOCC3)n2)cc1,1.26 µM (active),–
COC(=O)COc1ccc2c(-c3cccc([N+](=O)[O-])c3)cc(=O)oc2c1,2 µM (active),–
